Compounds with a hit are over-represented: about 2.1% of the library has one in this group of screens.
mut p53 react = mutant p53 pathway reactivation; hit rate 1.5% among 28,000; AID 624151; activation, % at 9.98 µM; SW480 PUMA-promoter luciferase; in the data active means activation above about 52%; inconclusive means no clear call, values can overlap the other calls
ID4 binder = ID4 (human) binding | P47928 | small molecule microarray, Flag-ID4 binding, fluorescence F/B | calls only | hit rate 1.2% among 31,000; call rule not given here;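 further: a binder raises fluorescence above local background on the spot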
Target sequence (P47928 whole entry, looked up): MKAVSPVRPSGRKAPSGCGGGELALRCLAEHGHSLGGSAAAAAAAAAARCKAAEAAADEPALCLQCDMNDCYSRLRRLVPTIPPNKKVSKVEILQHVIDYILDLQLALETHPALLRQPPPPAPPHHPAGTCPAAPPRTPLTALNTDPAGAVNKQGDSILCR
STK33 inh = inhibitors of human STK33 kinase | hit rate 0.44% among 27,000 | inhibition, % at 12.5 µM | Q9BYT3 | ADP-Glo luminescence, MBP substrate | AID 2322; in the data active means inhibition above about 20%; inconclusive means no clear call, values can overlap the other calls
* = called active by the depositor; i = inactive; ? = inconclusive; . = not tested or not shown; + = active, no number.

SMILES | mut p53 react | ID4 binder | STK33 inh
C[C@@H]1CN([C@@H](C)CO)C(=O)c2cc(NC(=O)NC3CCCCC3)ccc2O[C@@H]1CN(C)S(=O)(=O)c1ccc(Cl)cc1 | 0 | i | .
COc1ccc(C(C)C)cc1S(=O)(=O)n1cnc2ccccc21 | 9 | i | -3
O=C(CC1NC(=O)NC1=O)Nc1ccc(F)cc1 (stereo not drawn) | -2 | i | -7
CCCCCCNC(=O)Nc1ccc(S(=O)(=O)Nc2ccc(CCNCC(O)COc3ccc(O)cc3)cc2)cc1 (stereo not drawn) | -51 | i | .
CCOC(=O)c1c(NC(=O)CSc2ncn[nH]2)sc2c1CCCC2 | -1 | i | -3
C[C@@H]1CN([C@H](C)CO)S(=O)(=O)c2ccc(-c3cccc(C(=O)N(C)C)c3)cc2O[C@H]1CN(C)C(=O)Nc1ccc(F)cc1 | 10 | + | .
O=C(CC1(O)C(=O)N(Cc2ccc(Cl)cc2)c2ccccc21)c1cc2ccccc2oc1=O (stereo not drawn) | -2 | i | 0
COc1cccc(Nc2nc(C3(C)CC4(CC(C)OC4=O)C(=O)O3)cs2)c1 (stereo not drawn) | -1 | i | 6
C[C@H](CO)N1C[C@H](C)[C@@H](CN(C)S(=O)(=O)c2cccs2)OCCCC[C@H](C)Oc2ccc(NS(C)(=O)=O)cc2C1=O | 7 | + | .
C[C@@H]1O[C@@H](O[C@@H]2[C@@H](O)[C@H](O[C@@H]3[C@@H](O)[C@@H](O)[C@H](O[C@H]4[C@H](OC(=O)[C@]56CCC(C)(C)C[C@H]5C5=CCC7[C@@]8(C)C[C@H](O)[C@H](O[C@@H]9O[C@H](C(=O)O)[C@@H](O)[C@H](O)[C@H]9O)[C@@](C)(CO)C8[C@H](O)C[C@@]7(C)[C@]5(C)C[C@H]6O)OC[C@H](O)[C@@H]4O)O[C@H]3C)OC[C@H]2O)[C@H](O)[C@H](O)[C@H]1O (stereo partly drawn) | . | i | 23*
O=C(O)COc1cccc(-c2nc3ccccc3s2)c1 | -43 | i | -2
CC(C)n1cnc2c(Nc3cccc(Cl)c3)nc(NCCO)nc21 | 5 | . | 90*
COc1c(O[C@@H]2O[C@H](C(=O)O)[C@@H](O)[C@H](O)[C@H]2O)cc2oc(-c3ccccc3)cc(=O)c2c1O | 5 | . | -1
COc1ccc(OC)c(NC(=O)c2ccc(CSc3nnc(C)s3)cc2)c1 | 62* | i | 0
COc1ccc(NC(=O)c2ccc(N(C)S(=O)(=O)c3ccc(OC)c(OC)c3)cc2)c(OC)c1 | -6 | i | 5
Cc1cc(Cl)ccc1OCC(=O)Nc1cc(Cl)ccc1C(=O)O | 14 | i | -4
Cc1cc(C)cc(N(CC(=O)Nc2ccc(C(N)=O)cc2)S(C)(=O)=O)c1 | -2 | i | 1
CC(NS(=O)(=O)c1ccccc1)C(=O)Nc1ccccc1F (stereo not drawn) | 0 | i | 5
C[C@@H]1CN([C@@H](C)CO)S(=O)(=O)c2ccc(/C=C/c3ccccc3)cc2O[C@H]1CN(C)Cc1ccc(C(=O)O)cc1 | -5 | + | .
CCOC(=O)c1cc(NC(=O)CSc2nc3ccccc3s2)ccc1Cl | -12 | i | 0
Cc1ccc(Nc2nc(Oc3ccc(=O)[nH]n3)nc(N3CCOCC3)n2)cc1 | -17 | + | 8
CN(CC(=O)Nc1ccccc1[N+](=O)[O-])S(=O)(=O)c1ccccc1 | 16 | i | -1
C/C=C/c1ccc2c(c1)O[C@H](CN(C)S(=O)(=O)c1ccc(F)cc1)[C@H](C)CN([C@H](C)CO)S2(=O)=O | -13 | i | .
CSc1cccc(N2C(=S)NC3c4ccccc4OC24CCCC34)c1 (stereo not drawn) | 3 | i | .
C[C@H](CO)N1C[C@H](C)[C@@H](CN(C)S(=O)(=O)c2ccc(Cl)cc2)Oc2ccc(NC(=O)NC3CCCCC3)cc2C1=O | 0 | + | .
SMILES | mut p53 react | ID4 binder | STK33 inh
CC(=O)OC/C=C(\CO)CC/C=C(\C)CC/C=C(\CC/C=C(\C)COC(C)=O)C(=O)O | . | i | -6
Cn1c(SCC(=O)c2ccc(Cl)cc2Cl)nnc1-c1cccnc1 | 2 | i | 5
CCc1ccc(OCCSc2nc(C)cc(=O)[nH]2)cc1 | 59* | i | 1
Cc1cc(-c2ccccc2)nc(SCC(=O)O)n1 | 4 | i | -1
CC1=NN(c2cc(Cl)cc(Cl)c2)C(=O)CC1 | 8 | i | .
COc1cccc(NC(=O)CSc2nnc(-c3ccco3)n2-c2ccccc2)c1 | -3 | i | 0
Cc1cc(=O)[nH]c(SC(C)C(=O)Nc2ccc(Cl)cc2)n1 (stereo not drawn) | 9 | i | -1
CCc1nc(N)nc(N)c1-c1ccc(Cl)cc1 | . | . | -3
Cc1cc(C)c(NC(=O)CSc2nnc(-c3ccc(F)cc3)n2C)c(C)c1 | -4 | i | -2
COc1cc(/C=C/c2ccc(OC)c(OC)c2)c(CC=C(C)C)c(OC)c1 | 20 | i | -6
COCCNC(=O)c1ccccc1-c1nc(-c2ccc(Cl)cc2)no1 | 59* | i | 2
COc1cccc(NC(=O)CNC(=O)c2ccccc2)c1 | 57* | i | -2
N#CC(C#N)=C(N)/C(C#N)=C/c1cc(O)c(O)c(O)c1 | -9 | i | 20*
Cc1cc(C)cc(NC(=O)CN(c2ccccc2F)S(C)(=O)=O)c1 | -2 | i | -1
COCC(=O)N(C)C[C@H]1Oc2cc(C#CC3CC3)ccc2S(=O)(=O)N([C@@H](C)CO)C[C@@H]1C | -5 | . | .
Cc1nnc(SCc2cc(=O)[nH]c(Nc3nc(C)c4ccccc4n3)n2)s1 | 20 | i | 0
Cc1cc(OCC(=O)Nc2ncn[nH]2)c(C)cc1Br | 57* | i | -1
COc1ccc(NC(=O)CSc2nc(C)c3c(n2)CCCC3)c([N+](=O)[O-])c1 | 16 | i | -3
COc1ccccc1NC(=O)c1c(NC(=O)c2ccco2)sc(C)c1C | 76* | i | 2
Cc1ccccc1C(=O)Nc1ccc2nc(SCC(=O)Nc3ccccc3)sc2c1 | -12 | i | 1
COc1cc2c(cc1C(F)(F)F)N(C(=O)Nc1cc(F)cc(-c3cccnc3)c1)CC2 | -70 | i | .
CCn1c(SCC(=O)Nc2ccc(F)cc2)nnc1-c1cccs1 | 17 | i | 0
N#Cc1cccc(NC(=O)CCCN2C(=O)c3ccccc3C2=O)c1 | 12 | + | 0
COc1cc2c(cc1OC)CN(C(=O)[C@@H]1[C@H]3C(=O)O[C@H](c4ccccc4)[C@H](c4ccccc4)N3[C@H](c3ccc(OCCO)cc3)[C@@]13C(=O)Nc1ccc(C#CC4=CCCCC4)cc13)CC2 | . | . | 18
COc1ccc(-c2csc3ncn(CC(=O)Nc4sc5c(c4C#N)CCC5)c(=O)c23)cc1OC | -8 | + | 2
SMILES | mut p53 react | ID4 binder | STK33 inh
CCC[C@@H](O)[C@H](O)[C@@H]1CC(OC)=CC(=O)O1 | 2 | i | 5
O=C(COc1ccc([N+](=O)[O-])cc1)Nc1ccc2oc(-c3cc(F)c(F)cc3Cl)nc2c1 | -81 | i | 0
C[C@@H]1CN([C@H](C)CO)C(=O)c2cc(NS(=O)(=O)c3cn(C)cn3)ccc2O[C@H]1CN(C)Cc1ccccc1 | 12 | i | .
Cc1cccc(C)c1OCC(=O)Nc1ccc([N+](=O)[O-])cc1O | 4 | i | -3
COc1c(O[C@@H]2O[C@H](C(=O)O)[C@@H](O)[C@H](O)[C@H]2O)cc(O)c2c(=O)cc(-c3ccccc3)oc12 | -79 | i | 0
Brc1ccc(-c2cnc3ccccc3n2)s1 | 74* | i | .
